Reference: PubChem BioAssay (NCATS)
Results filed as inconclusive are left out. Unless noted, calls follow the shape of the dose curve; as a rule, active = well fitted curve in either direction with a large enough effect (not every such curve was filed as active); inconclusive = small, poorly fitted or top-dose-only effect, or another doubt; inactive = flat fitted curve, though single readings scatter.

Legend:
[1] = AP1 Signaling Pathway (AID 357); settings: ME-180 AP-1-bla reporter, EGF-induced, beta-lactamase ratio, 5 h; at 17.2 µM (top of the series) unless noted;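 also: ME-180 reporter cells stimulated with EGF at its EC50 level; % is scaled to controls: 0 for no effect and ±100 for the full control effect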
How it was run: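 Beta-lactamase reporter under AP-1 response element, ME-180 background. Stimulus: EC50 EGF. Compound exposure 5 h, 37 °C. Detection: CCF4, 2.5 h RT, 460/530 nm. Values: AC50 from titration.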

[2] = NFAT Signaling Pathway (AID 444); settings: Jurkat NFAT-bla M1, carbachol, beta-lactamase ratio, 5 h; at 17.2 µM (top of the series) unless noted;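 also: carbachol stimulus at about its EC50 of 1 µM final; % is scaled to controls: 0 for no effect and ±100 for the full control effect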
How it was run: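 Jurkat cells with NFAT-driven β-lactamase reporter and co-expressed M1 receptor, stimulated with carbachol (final 1 uM, ~EC50), compound titration, 5 h at 37 °C. CCF4 loaded 1 h at RT; 460/530 nm ratio gave %activity and AC50.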

[3] = Stat Signaling Pathway (AID 446); settings: ME-180 SIE beta-lactamase reporter, IL-6 stimulated, 5 h; at 17.2 µM (top of the series) unless noted;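 also: ME-180 cervical cancer cells given 40 pM IL-6 alongside compound; SIE-controlled beta-lactamase reporter measured as 460/530 nm FRET emission ratio; % is scaled to controls: 0 for no effect and ±100 for the full control effect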
How it was run: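 ME-180 cells carrying a SIE-driven beta-lactamase reporter are stimulated with 40 pM IL-6 for 5 h at 37C in the presence of compound. The 460/530 nm FRET substrate ratio is read after 2.5 h at RT. Data are normalised to 300 pM IL-6 and to 125 nM JAK inhibitor controls.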

[4] = biological target: Glucocorticoid receptor (Homo sapiens) (UniProt P04150); assay: GR-GFP Redistribution (AID 450;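 active = compounds whose dose series gives a full or clear partial fitted curve of increased nuclear translocation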; also: potency is read from the fitted curve at half-maximal effect)
Chain of Glucocorticoid receptor (Homo sapiens) (P04150 whole entry, looked up): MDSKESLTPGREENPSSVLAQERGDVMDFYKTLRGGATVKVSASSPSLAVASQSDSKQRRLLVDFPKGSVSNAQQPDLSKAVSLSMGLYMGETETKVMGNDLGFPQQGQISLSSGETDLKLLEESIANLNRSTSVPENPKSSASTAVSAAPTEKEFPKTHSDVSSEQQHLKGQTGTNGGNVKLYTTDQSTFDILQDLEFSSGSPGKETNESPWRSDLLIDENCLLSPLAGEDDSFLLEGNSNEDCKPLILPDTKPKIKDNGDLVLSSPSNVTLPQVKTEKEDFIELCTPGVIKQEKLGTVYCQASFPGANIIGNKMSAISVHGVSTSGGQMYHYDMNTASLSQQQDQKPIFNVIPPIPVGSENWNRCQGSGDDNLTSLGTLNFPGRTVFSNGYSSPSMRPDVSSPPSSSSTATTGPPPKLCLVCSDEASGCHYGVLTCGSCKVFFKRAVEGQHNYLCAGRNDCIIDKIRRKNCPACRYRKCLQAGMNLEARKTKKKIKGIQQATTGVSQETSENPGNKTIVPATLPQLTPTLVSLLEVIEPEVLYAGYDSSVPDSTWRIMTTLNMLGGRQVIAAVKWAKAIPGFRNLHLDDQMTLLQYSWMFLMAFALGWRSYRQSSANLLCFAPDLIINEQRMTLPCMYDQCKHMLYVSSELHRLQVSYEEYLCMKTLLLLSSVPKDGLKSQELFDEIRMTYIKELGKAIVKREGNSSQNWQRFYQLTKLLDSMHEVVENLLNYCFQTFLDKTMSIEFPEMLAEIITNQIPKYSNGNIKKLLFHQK

Cc1nn2c(-c3ccc(Cl)cc3)nnc2s1
inactive: activity change, negative = inhibition [1] -4.06% | activity change, negative = inhibition [2] -5.76% | activity, negative = inhibition [3] 14.5% | Potency [4] > 20.6 µM

Cc1cccc(OCC(=O)N2CCC(N3CCOCC3)CC2)c1
inactive: activity change, negative = inhibition [1] -0.218% | activity change, negative = inhibition [2] 6.61% | activity, negative = inhibition [3] 2.76% | Potency [4] > 20.6 µM

CC(NC(=O)c1ccc(=O)oc1)c1ccccc1 (centres undefined)
inactive: activity change, negative = inhibition [1] 8.92% | activity change, negative = inhibition [2] 0.391% | activity, negative = inhibition [3] 6.96% | Potency [4] > 20.6 µM

COc1ccc2c(c1)[nH]c1c(=O)n(CCN(C)C)cnc12
inactive: activity change, negative = inhibition [1] 10.5% | activity change, negative = inhibition [2] 15.2% | activity, negative = inhibition [3] 8.04% | Potency [4] > 20.6 µM

COc1ccc(OC)c(C2C(C(=O)c3sc(C)nc3C)=C(O)C(=O)N2CCN2CCOCC2)c1 (centres undefined)
inactive: activity change, negative = inhibition [1] 4.44% | activity change, negative = inhibition [2] 16.6% | activity, negative = inhibition [3] -1.07% | Potency [4] > 20.6 µM

Cc1ccc(OCC(=O)NCC(=O)n2nc(C)cc2C)cc1
inactive: activity change, negative = inhibition [1] -4.61% | activity change, negative = inhibition [2] -11.6% | activity, negative = inhibition [3] -3.12% | Potency [4] > 20.6 µM

Cc1cc(=O)n2[nH]cnc2n1
inactive: activity change, negative = inhibition [1] 14.3% | activity change, negative = inhibition [2] 10.4% | activity, negative = inhibition [3] 13.7% | Potency [4] > 20.6 µM

c1ccc(SCc2nc3ccccc3[nH]2)nc1
inactive: activity change, negative = inhibition [1] -0.127% | activity change, negative = inhibition [2] 6.97% | activity, negative = inhibition [3] 8.86% | Potency [4] > 20.6 µM

N#CC12CCCCC1CC1CCCCC1(C#N)N2Cc1ccccn1 (centres undefined)
inactive: activity change, negative = inhibition [1] 3.99% | activity change, negative = inhibition [2] -14.8% | activity, negative = inhibition [3] 19.1% | Potency [4] > 20.6 µM

CN1C(=O)CC(N2CCN(c3ccc(Cl)c(Cl)c3)CC2)C1=O (centres undefined)
inactive: activity change, negative = inhibition [1] 17.6% | activity change, negative = inhibition [2] 16.8% | activity, negative = inhibition [3] 0.709% | Potency [4] > 20.6 µM

COc1ccc(NCc2cc3ccccc3[nH]c2=O)cc1
inactive: activity change, negative = inhibition [1] -1.34% | activity change, negative = inhibition [2] -19.9% | activity, negative = inhibition [3] 1.46% | Potency [4] > 20.6 µM

COc1ccccc1NC(=O)c1c(C)cc(=O)oc1C
inactive: activity change, negative = inhibition [1] 13% | activity change, negative = inhibition [2] 12.5% | activity, negative = inhibition [3] 0.453% | Potency [4] > 20.6 µM

COCCCNC(=O)C(C#N)c1nc2ccccc2nc1N1CCCC1 (centres undefined)
inactive: activity change, negative = inhibition [1] 5.84% | activity change, negative = inhibition [2] 8.15% | activity, negative = inhibition [3] 20.8% | Potency [4] > 20.6 µM

Cn1cc(C(=O)NCN2CCCCC2)c2ccccc21
inactive: activity change, negative = inhibition [1] -2.91% | activity change, negative = inhibition [2] -0.662% | activity, negative = inhibition [3] 3.15% | Potency [4] > 20.6 µM

COc1cccc(C2/C(=C(\O)c3ccc4c(c3)OCCO4)C(=O)C(=O)N2CCN(C)C)c1 (centres undefined)
inactive: activity change, negative = inhibition [1] -3.08% | activity change, negative = inhibition [2] 2.4% | activity, negative = inhibition [3] 9.63% | Potency [4] > 20.6 µM

Cc1cc(C)n(-c2nnc(C)n2/N=C/c2ccco2)n1
inactive: activity change, negative = inhibition [1] 4.26% | activity change, negative = inhibition [2] -7.08% | activity, negative = inhibition [3] 2.31% | Potency [4] > 20.6 µM

Cc1nnc(SCC(=O)N2CCOCC2)c2ccccc12
inactive: activity change, negative = inhibition [1] -1.59% | activity change, negative = inhibition [2] 3.16% | activity, negative = inhibition [3] 2.48% | Potency [4] > 20.6 µM

COC(=O)C(NC(=O)c1ccco1)(Nc1ccc(Br)cn1)C(F)(F)F (centres undefined)
inactive: activity change, negative = inhibition [1] -10.6% | activity change, negative = inhibition [2] -10.8% | activity, negative = inhibition [3] -13% | Potency [4] > 20.6 µM

COc1ccc(/C(O)=C2/C(=O)C(=O)N(CCN3CCOCC3)C2c2ccccn2)cc1 (centres undefined)
inactive: activity change, negative = inhibition [1] 7.11% | activity change, negative = inhibition [2] 6.7% | activity, negative = inhibition [3] 0.702% | Potency [4] > 20.6 µM

c1ccc(OCc2nn3c(C4CCCCC4)nnc3s2)cc1
inactive: activity change, negative = inhibition [1] -8.37% | activity change, negative = inhibition [2] 0.0415% | activity, negative = inhibition [3] 8.07% | Potency [4] > 20.6 µM

C/C(=N\O)C(=O)NCCCn1ccnc1
inactive: activity change, negative = inhibition [1] 16.3% | activity change, negative = inhibition [2] 1.22% | activity, negative = inhibition [3] 16.8% | Potency [4] > 20.6 µM

C1CNCCNCCCNCCNC1
inactive: activity change, negative = inhibition [1] 1.85% | activity change, negative = inhibition [2] 2.39% | activity, negative = inhibition [3] -11.5% | Potency [4] > 20.6 µM

CC(=O)NCC(=O)OCN1C(=O)c2ccccc2C1=O
inactive: activity change, negative = inhibition [1] 10.5% | activity change, negative = inhibition [2] -1.05% | activity, negative = inhibition [3] 0.512% | Potency [4] > 20.6 µM

Cc1cn2c(-c3ccncc3)nnc2s1
inactive: activity change, negative = inhibition [1] -4.06% | activity change, negative = inhibition [2] 1.86% | activity, negative = inhibition [3] -2.66% | Potency [4] > 20.6 µM

CC(C)Oc1ccc(Cc2c(O)nc(NCCCN(C)C)[nH]c2=O)cc1
inactive: activity change, negative = inhibition [1] 9.78% | activity change, negative = inhibition [2] 3.21% | activity, negative = inhibition [3] 4.27% | Potency [4] > 20.6 µM

CCOC(=O)c1[nH]c2ccccc2c1NC(=O)CN(C)C
inactive: activity change, negative = inhibition [1] 1.77% | activity change, negative = inhibition [2] -6.47% | activity, negative = inhibition [3] 1.63% | Potency [4] > 20.6 µM
